According to PubChem BioAssay (Tox21):
Inconclusive results are not listed. Where a call stands in place of a potency, no number is given. Active and inactive are the calls of the source. Calls follow the shape of the dose curve; as a rule, active = well fitted cell-killing curve with a large enough effect in the repeat runs; inconclusive = weak or mixed curves; inactive = flat fitted curve, though single readings scatter.

experiment: qHTS assay to identify small molecule antagonists of the estrogen related receptor (ERR) signaling pathway - cell viability counter screen (AID 1224818); conditions: ERR reporter cell line viability counter screen; series mostly up to 46.1 µM
Procedure, shortened: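 Fluorescence from CellTiter-Fluor, read 30 min after reagent addition at 37 C, measured viability of ERR cells exposed to compounds for 17.5 h. Cells had settled 6 h before dosing.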

Row | SMILES | Potency
1 | Clc1nccc2c1ccc1ccccc12 | inactive
2 | CC(C)COC(=O)OCN1C(=O)CN(CCN2CC(=O)N(COC(=O)OCC(C)C)C(=O)C2)CC1=O | inactive
3 | COc1ccc2c(c1)c(CC(=O)O)c(C)n2Cc1ccc(Cl)cc1 | inactive
4 | COc1ccc(/C=C/C(=O)Nc2ccccc2C(=O)O)cc1OC | inactive
5 | C=C1C[C@@]23CC[C@H]4[C@@](C)(CCC[C@@]4(C)C(=O)O)[C@@H]2CC[C@]1(O)C3 | inactive
6 | CC1CCN(CC[C@H]2CCCN2S(=O)(=O)c2cccc(O)c2)CC1 | inactive
7 | C=C/C(C)=C/[C@@]1(C)SC(=O)C(C)=C1O | inactive
8 | Oc1cc2c(cc1O)C(c1ccccc1)CNCC2 (stereo not drawn) | inactive
9 | NC(=Nc1ccccc1)NC(=O)c1nc(Cl)c(N)nc1N | inactive
10 | Nc1ccc(-c2ccc3ccccc3n2)cc1 | inactive
11 | OCC1NCC(O)C(O)C1O (stereo not drawn) | inactive
12 | CC(C)(CO)Cc1cc(C(C)(C)C)c(O)c(C(C)(C)C)c1 | inactive
13 | CN[C@H](CC(C)C)C(=O)N[C@H]1C(=O)N[C@@H](CC(N)=O)C(=O)N[C@H]2C(=O)N[C@H]3C(=O)N[C@H](C(=O)N[C@H](C(=O)O)c4cc(O)cc(O)c4-c4cc3ccc4O)[C@H](O)c3ccc(c(Cl)c3)Oc3cc2cc(c3O[C@@H]2O[C@H](CO)[C@@H](O)[C@H](O)[C@H]2O[C@H]2C[C@](C)(N)[C@H](O)[C@H](C)O2)Oc2ccc(cc2Cl)[C@H]1O | inactive
14 | OCC1O[C@H](O)C(Cl)C(O)C1O (stereo partly drawn) | inactive
15 | CC(C)(C=O)Cc1cc(C(C)(C)C)c(O)c(C(C)(C)C)c1 | inactive
16 | COC(=O)C(C)(N)Cc1ccc(O)cc1 (stereo not drawn) | inactive
17 | CC(C)(C)[C@]1(O)CCN2C[C@H]3c4ccccc4CCc4cccc(c43)[C@@H]2C1 | inactive
18 | Cc1ccc2c(c1)C(N1CCN(C)CC1)=Nc1cccnc1N2 | inactive
19 | COc1cc([C@@H]2c3cc4c(cc3[C@H](O)C3COC(=O)[C@@H]32)OCO4)cc(OC)c1OC (stereo partly drawn) | inactive
20 | C#CC(N)CCC(=O)O (stereo not drawn) | inactive
21 | S=C(S)OC1CC2CC1C1CCCC21 (stereo not drawn) | inactive
22 | NC(N)=NC(N)=Nc1ccccc1 | inactive
23 | NC1C=CC=C(C(=O)O)C1 (stereo not drawn) | inactive
